Potency and affinity values are given separately. The source made the active and inactive calls. How the calls were made is not given here.
test: Vero cell cytotoxicity, dose response, cytotoxicity control for M. tuberculosis growth inhibitor project, Vero cells, purified and synthesized compounds, set 4 (AID 504854); details: series mostly up to 100 µM; viability: at the top concentration

| SMILES | viability |
| --- | --- |
| CN(C)C(=O)CSc1nc2ccccc2c(=O)[nH]1 | 105% (inactive) |
| COC(=O)c1ccc(CNc2c(N3CCCC3)c(=O)c2=O)cc1 | 93.3% (inactive) |
| CC(C)CCNC(=O)CSc1nc2ccccc2c(=O)[nH]1 | 92.4% (inactive) |
| CCOC(=O)CSc1nc(C)c(C)c(=O)[nH]1 | 95.6% (inactive) |
| CCSc1nc(C)c(C)c(=O)[nH]1 | 94.9% (inactive) |
| O=C(CSc1nccc(=O)[nH]1)NC1CCCCC1 | 90.6% (inactive) |
| CN1CCC(NC(=O)CSc2nc3ccccc3c(=O)[nH]2)CC1 | 94.4% (inactive) |
| Cc1cc(=O)[nH]c(SCC(=O)NC2CCCCC2)n1 | 86.1% (inactive) |
| Cc1cccc(/C=C/C(=O)c2ccc([N+](=O)[O-])o2)c1 | 102% (inactive) |
| Cc1cc(=O)[nH]c(=S)[nH]1 | 108% (inactive) |
| Nc1cc(=O)[nH]c(SCC(=O)NC2CCCCC2)n1 | 91.4% (inactive) |
| CCC(Sc1nc2ccccc2c(=O)[nH]1)C(=O)NC1CCCCC1 (stereo not drawn) | 97.8% (inactive) |
| O=C(CSc1ncccn1)NC1CCCCC1 | 91.7% (inactive) |
| CCOC1OC(=O)C(Cl)=C1Nc1ccccc1C (stereo not drawn) | 93.3% (inactive) |
| COc1ccc(NC(=O)CSc2nc3ccccc3c(=O)[nH]2)cc1 | 86.4% (inactive) |
| CC[N+](C)(CC)CCCCOc1ccc2c(c1)C(=O)c1cc(OCCCC[N+](C)(CC)CC)ccc1-2 | 92.3% (inactive) |
| O=C(CSc1ccccn1)NC1CCCCC1 | 93.5% (inactive) |

| SMILES | viability |
| --- | --- |
| Cc1[nH]c(=S)[nH]c(=O)c1C | 92.8% (inactive) |
| Cc1ccc(NC(=O)COC(=O)CCc2c[nH]c3ccccc23)cc1[N+](=O)[O-] | 95.8% (inactive) |
| Cc1cnc(SCC(=O)NC2CCCCC2)[nH]c1=O | 86.8% (inactive) |
| Cc1nc(SCC(=O)NCCC(C)C)[nH]c(=O)c1C | 89.4% (inactive) |
| Cc1c[nH]c(=S)[nH]c1=O | 99.7% (inactive) |
| Cc1nc(SCC(N)=O)[nH]c(=O)c1C | 92% (inactive) |
| Nc1c(C(=O)NC2CCCCC2)nsc1C(=O)OCC(=O)NC1CCCCC1 | 96.5% (inactive) |
| Cc1nc(SCc2ccccc2Cl)[nH]c(=O)c1C | 97.2% (inactive) |
| COc1cccc(NC(=O)CSc2nc3c(c(=O)[nH]2)CCC3)c1 | 87.3% (inactive) |
| O=c1[nH]c(=S)[nH]c2ccccc12 | 94.9% (inactive) |
| Cc1nc(SCC(=O)NC2CCCC2)[nH]c(=O)c1C | 106% (inactive) |
| Cn1c(SCC(=O)NC2CCCCC2)nc2ccccc2c1=O | 95.2% (inactive) |
| O=C(CSc1nc2ccccc2c(=O)[nH]1)N1CCOCC1 | 84.2% (inactive) |
| O=C(CSc1nc2ccccc2c(=O)[nH]1)NC1CCCCC1 | 96.3% (inactive) |
| Cc1nc(SCC(=O)N(C)c2ccccc2)[nH]c(=O)c1C | 97% (inactive) |
| NC(=O)CSc1nc2ccccc2c(=O)[nH]1 | 98.6% (inactive) |
